The nature of experiment [1]: A CellTox Green Cytotoxicity Assay to monitor cytotoxicity in HEK293 cells - 32 hour (AID 1224881). Further: nearly all actives have a fitted effect of over 40% in size. The procedure, abridged: (§1)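 Homogeneous no-lysis format: HEK293 cell suspension mixed with CellTox Green reagent, seeded, incubated 5 h at 37 C/5% CO2, then dosed by pintool with compound in DMSO.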
Experiment [2] can be described thus: A CellTox Green Cytotoxicity Assay to monitor cytotoxicity in HepG2 cells - 0 hour (AID 1224882). Further: nearly all actives have a fitted effect of over 35% in size. The procedure, abridged: (§2)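 Fluorescent DNA-binding dye, 600 HepG2 cells/well, 5 h preincubation then compound in DMSO; same plates read at 0–40 h, 37 C.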
The nature of experiment [3]: A CellTox Green Cytotoxicity Assay to monitor cytotoxicity in HepG2 cells - 32 hour (AID 1224883). Further: nearly all actives have a fitted effect of over 50% in size. The procedure, abridged: as §2
The nature of experiment [4]: A CellTox Green Cytotoxicity Assay to monitor cytotoxicity in HEK293 cells - 8 hour (AID 1224884). Further: nearly all actives have a fitted effect of over 35% in size. A digest of the protocol: as §1
Experiment [5] is described as follows: qHTS RealTime-Glo MT Cell Viability Assay in HepG2 cells - 16 hour (AID 1224885). Further: nearly all actives have a fitted effect of over 50% in size. The procedure, abridged: (§3)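 Compound treatment began 5 h after plating HepG2 cells (600/well) with NanoLuc luciferase and prosubstrate. Plates stayed at 37 C for 40 h; luminescence was captured at six time points, 0 h through 40 h.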
In general terms: Quantitative high-throughput screening tests each substance at several concentrations.

Experiment [6] in a line: qHTS RealTime-Glo MT Cell Viability Assay in HEK293 cells - 24 hour (AID 1224886). Further: nearly all actives have a fitted effect of over 50% in size. Further: potency means the concentration at half of the fitted maximal effect. A digest of the protocol: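 Quantitative high-throughput screen of the Tox21 10K library in HEK293: cells and RealTime-Glo reagents plated together, compound added at 5 h, luminescence monitored through 40 h at 37 C.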
Experiment [7] can be described thus: A CellTox Green Cytotoxicity Assay to monitor cytotoxicity in HEK293 cells - 16 hour (AID 1224888). Further: nearly all actives have a fitted effect of over 35% in size. A digest of the protocol:
as §1

The nature of experiment [8]: qHTS RealTime-Glo MT Cell Viability Assay in HepG2 cells - 0 hour (AID 1224889). Further: nearly all actives have a fitted effect of over 50% in size. The procedure, abridged: as §3
Experiment [9] is described as follows: A CellTox Green Cytotoxicity Assay to monitor cytotoxicity in HepG2 cells - 8 hour (AID 1224890). Further: nearly all actives have a fitted effect of over 45% in size. The procedure, abridged:
as §2

A short description of experiment [10]: qHTS assay to identify small molecule antagonists of the estrogen receptor alpha (ER-alpha) signaling pathway using the BG1 cell line in the presence of 0.1 nM 17-beta-estradiol - cell viability counter screen (AID 1259241). Further: nearly all actives have a fitted effect of over 40% in size. A digest of the protocol: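 CellTiter-Fluor read (30 min, 37C) on ER-alpha/ERE-luc VM7Luc4E2 cells; 22 hr compound treatment; agonist 0.1 nM E2 final; same-well multiplex.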

A short description of experiment [11]: qHTS assay to identify small molecule antagonists of the androgen receptor (AR) signaling pathway using the MDA cell line in the presence of 0.5 nM R1881 - cell viability counter screen (AID 1259242). Further: nearly all actives have a fitted effect of over 45% in size. A digest of the protocol: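 Human breast carcinoma MDA-kb2 cells, cultured without CO2, receive compounds alongside 0.5 nM (final) R1881 agonist. After 16 hr at 37C, viability is taken as live-cell protease signal.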

Experiment [12] has as its target Estrogen receptor (Homo sapiens) (UniProt P03372). In words: qHTS assay to identify small molecule antagonists of the estrogen receptor alpha (ER-alpha) signaling pathway using the BG1 cell line in the presence of 0.1 nM 17-beta-estradiol (AID 1259244). Further: nearly all actives have a fitted effect of over 50% in size. A digest of the protocol:
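Seeding of stripped-serum-adapted VM7Luc4E2 cells, 24 h attachment, compound transfer, then 0.1 nM final 17beta-estradiol; after 22 h incubation, ONE-Glo reagent and luminescence reading.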

Experiment [13] is described as follows: qHTS assay to identify small molecule HDAC inhibitors (AID 1259364). Further: potency means the concentration at half of the fitted maximal effect.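 Further: wild-type HCT-116 cells with endogenous class I/II HDAC activity; nearly all actives have a fitted effect of over 45% in size.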 The procedure, abridged:
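After a 2 hr compound incubation (37C, 5% CO2), HCT-116 cells seeded at 1,500/well the day before received HDAC-Glo reagent; signal read as luminescence after 30 min at room temperature.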

The nature of experiment [14]: qHTS assay to identify small molecule HDAC inhibitors - cell viability counter screen (AID 1259365). The procedure, abridged: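 To flag cytotoxic hits, 1,500 wild-type HCT-116 cells per well, plated the day before, receive test compounds for 2hr at 37 C before CellTiter-Glo reagent and a luminescence read.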
Experiment [15] in a line: qHTS assay to identify small molecule agonists of the sonic hedgehog signaling (Shh) pathway - cell viability counter screen (AID 1259366). Further: nearly all actives have a fitted effect of over 50% in size. A digest of the protocol:
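Fluorescence from CellTiter-Fluor reports live cells in this counter screen. NIH/3T3-derived Gli1-Luc reporter cells receive test compounds for 24hr at 37C; reagent goes in at 23hr.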

The nature of experiment [16]: qHTS assay to identify small molecule agonists of the sonic hedgehog signaling (Shh) pathway (AID 1259368; calls by dose curve;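 further: NIH/3T3-derived 3T3Gli1-Luc cells carrying a stable Gli1-driven firefly luciferase reporter; series mostly up to about 92 µM; nearly all actives have a fitted effect of over 15% in size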). The procedure, abridged: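 Stable NIH/3T3 Gli1-Luc reporter clone; 24 hr cpd exposure after a 4 hr settling period; luminescence endpoint.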
The nature of experiment [17]: qHTS RealTime-Glo MT Cell Viability Assay in HEK293 cells - 8 hour (AID 1224887). Further: nearly all actives have a fitted effect of over 50% in size. Further: potency means the concentration at half of the fitted maximal effect. The procedure, abridged: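 Measured as luminescence from the same continuously cultured HEK293 wells at successive time points (0, 8, 16, 24, 32, 40 h) after compound addition. Reagent present from seeding; dosing at 5 h; incubation 37 C.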
Experiment [18] is described as follows: qHTS assay to identify small molecule antagonists of the sonic hedgehog signaling (Shh) pathway - cell viability counter screen (AID 1259367). Further: nearly all actives have a fitted effect of over 55% in size. The procedure, abridged: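 Cytotoxicity was assessed in parallel with Shh reporter activity by measuring live-cell protease fluorescence (CellTiter-Fluor) in NIH/3T3 cells stably carrying Gli1-Luc, treated with compound under conditioned medium stimulation for 23 hr plus 1 hr reagent incubation.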

Experiment [19] concerns the target Androgen receptor (Homo sapiens) (UniProt P10275). In words: qHTS assay to identify small molecule antagonists of the androgen receptor (AR) signaling pathway using the MDA cell line in the presence of 0.5 nM R1881 (AID 1259243). Further: nearly all actives have a fitted effect of over 50% in size. A digest of the protocol:
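Cells: MDA-kb2 (MMTV-luc). Stimulus: 0.5 nM R1881. Time: 16 hr, 37C, no CO2. Detection: ONE-Glo luminescence after 30 min at RT.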

Each structure is given as a SMILES string. “And” between values parts separate entries of the source, which are not always exact repeats. Identical values can stand only once. Inconclusive results are not listed. More than one record can exist for a structure, and the calls need not agree. The source made the active and inactive calls. Unless noted, the call rests on the fitted dose curve; in most records, active means well fitted curve in the direction sought with a large enough effect in the repeat runs; inconclusive means weak or mixed curves; inactive means no such curve, though single readings can be large; an effect the other way counts as inactive or inconclusive.

Chain of Estrogen receptor (Homo sapiens) (P03372 whole entry, looked up): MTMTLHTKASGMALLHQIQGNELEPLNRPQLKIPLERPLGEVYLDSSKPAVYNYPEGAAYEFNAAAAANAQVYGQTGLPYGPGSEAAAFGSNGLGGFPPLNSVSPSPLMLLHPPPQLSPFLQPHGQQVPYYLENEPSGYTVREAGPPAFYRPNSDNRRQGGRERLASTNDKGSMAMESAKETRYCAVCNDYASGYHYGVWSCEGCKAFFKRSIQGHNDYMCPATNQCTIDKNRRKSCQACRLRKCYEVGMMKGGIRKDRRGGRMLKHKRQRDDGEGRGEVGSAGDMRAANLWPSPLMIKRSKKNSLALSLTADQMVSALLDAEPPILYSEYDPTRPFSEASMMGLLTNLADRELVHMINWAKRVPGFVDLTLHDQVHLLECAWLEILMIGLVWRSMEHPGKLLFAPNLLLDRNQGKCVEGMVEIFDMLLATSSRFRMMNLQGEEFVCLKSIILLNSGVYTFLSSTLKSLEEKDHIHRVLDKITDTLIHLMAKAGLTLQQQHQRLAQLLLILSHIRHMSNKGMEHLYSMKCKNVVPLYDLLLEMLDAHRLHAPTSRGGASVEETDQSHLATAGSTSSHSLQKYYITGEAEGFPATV
Chain of Androgen receptor (Homo sapiens) (P10275 whole entry, looked up): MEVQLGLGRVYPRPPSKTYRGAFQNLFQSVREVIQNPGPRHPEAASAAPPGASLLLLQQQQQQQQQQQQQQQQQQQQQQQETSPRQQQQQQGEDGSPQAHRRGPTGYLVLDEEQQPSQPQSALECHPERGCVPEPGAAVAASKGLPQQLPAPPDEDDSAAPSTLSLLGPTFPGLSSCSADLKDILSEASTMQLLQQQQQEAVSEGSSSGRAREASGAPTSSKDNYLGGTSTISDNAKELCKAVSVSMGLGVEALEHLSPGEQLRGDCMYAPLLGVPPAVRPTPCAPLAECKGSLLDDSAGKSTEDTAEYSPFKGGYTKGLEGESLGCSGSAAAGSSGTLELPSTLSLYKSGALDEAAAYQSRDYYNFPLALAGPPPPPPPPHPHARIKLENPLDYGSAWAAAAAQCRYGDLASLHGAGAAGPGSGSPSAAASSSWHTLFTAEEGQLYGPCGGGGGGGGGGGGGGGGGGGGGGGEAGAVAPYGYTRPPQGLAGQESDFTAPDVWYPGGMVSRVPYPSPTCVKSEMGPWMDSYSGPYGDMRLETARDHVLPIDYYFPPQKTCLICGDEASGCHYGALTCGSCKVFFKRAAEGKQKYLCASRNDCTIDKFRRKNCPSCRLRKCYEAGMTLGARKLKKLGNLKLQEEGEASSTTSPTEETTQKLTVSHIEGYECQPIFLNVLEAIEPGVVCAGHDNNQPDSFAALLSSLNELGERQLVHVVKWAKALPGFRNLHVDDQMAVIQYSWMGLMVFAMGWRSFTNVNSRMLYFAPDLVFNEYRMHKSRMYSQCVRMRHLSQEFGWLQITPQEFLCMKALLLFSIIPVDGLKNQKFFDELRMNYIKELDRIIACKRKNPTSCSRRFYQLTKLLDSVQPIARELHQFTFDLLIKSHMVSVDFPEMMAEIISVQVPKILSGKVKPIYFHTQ

With `CCCCCCCCCCCCCO`, the Potency result in experiment [1], in experiment [2], in experiment [3], in experiment [4], in experiment [5] and in experiment [6] was “inactive” each time. Moreover, the Potency result in [7], in experiment [8], in [9], in experiment [10], in experiment [11] and in experiment [12] was “inactive” throughout. The Potency result in experiment [13], in experiment [15] and in experiment [16] was “inactive” throughout. In addition, in [14], the call was inactive.

As to `Cc1ccc2c(c1)C(=O)OC2=O`, the Potency result in [1], in experiment [2], in [3], in experiment [4], in experiment [5] and in experiment [6] was “inactive” in each case. Besides, the Potency entry in [17], in [7], in experiment [8], in experiment [9], in experiment [11] and in [13] was “inactive” each time. Further, the Potency result in experiment [15], in [18] and in experiment [16] was “inactive” in each case. Besides, the call in experiment [14] was inactive.

For the compound `O=S1(=O)CCCO1`, the Potency entry in [1], in experiment [2], in experiment [3], in experiment [4], in [5] and in experiment [6] was “inactive” throughout. For the same compound, the Potency entry in experiment [17], in experiment [7], in experiment [8], in [9], in [10] and in experiment [11] was “inactive” each time. Also, the Potency entry in [12], in [13], in experiment [15] and in experiment [16] was “inactive” throughout. For the same compound, the outcome in experiment [14] was inactive.

Regarding `c1ccc2ncccc2c1`, the Potency result in experiment [1], in experiment [2], in [3], in experiment [4], in [5] and in [6] was “inactive” throughout. Also, the Potency entry in experiment [17], in experiment [7], in experiment [8], in [9], in experiment [11] and in experiment [12] was “inactive” throughout. Moreover, the Potency result in [13], in [15] and in experiment [16] was “inactive” each time. In addition, in experiment [14], the compound was classed as inactive.

Turning to `CCCCCCC(C)O` (stereo not drawn), the Potency entry in [1], in [2], in experiment [3], in [4], in experiment [5] and in [6] was “inactive” each time. For the same compound, the Potency entry in experiment [7], in experiment [8], in [9], in experiment [10], in [11] and in experiment [12] was “inactive” throughout. For the same compound, the Potency result in [13], in experiment [15] and in experiment [16] was “inactive” in each case. Besides, the result in experiment [14] was inactive.

Regarding `CCOC(=O)C(C)Oc1ccc(Oc2cnc3cc(Cl)ccc3n2)cc1` (stereo not drawn), the Potency result in [1], in experiment [2], in experiment [3], in experiment [4], in [5] and in experiment [7] was “inactive” throughout. Also, the Potency result in experiment [8], in [9], in experiment [10], in experiment [11], in experiment [12] and in experiment [13] was “inactive” each time. In addition, the Potency entry in [15], in experiment [18] and in experiment [16] was “inactive” each time. For the same compound, the Potency in [6] is 22.4 µM (active) and 36.4 µM (active); in experiment [17] it was 14.1 µM (active) and 16.3 µM (active). In [14], the call was inactive.

`COc1ccc2nc(N)sc2c1`: the Potency result in [1], in experiment [2], in [3], in [4], in experiment [5] and in [17] was “inactive” throughout. In addition, the Potency result in experiment [7], in experiment [8], in experiment [9], in experiment [10], in experiment [11] and in [19] was “inactive” in each case. In addition, the Potency entry in experiment [12], in experiment [15], in [18] and in experiment [16] was “inactive” in each case. In addition, the Potency entry in experiment [6] is “inactive and 3.09 µM (active)”; in experiment [13], 27.3 µM (active) and 24.3 µM (active). Also, the outcome in experiment [14] was inactive.

For the origin of these results see PubChem BioAssay (Tox21).
